Compound activity deposited in PubChem by University of Kansas High Throughput Screening Laboratory.
An excerpt weighted towards active compounds, which were near 3.5% of everything screened.
mHTT CaM bind = mutant huntingtin-calmodulin interaction inhibitors – biochemical, AlphaScreen, primary screen. P42858. AlphaScreen His-mHTT/GST-CaM binding, luminescence. inhibition, % at 15 µM. actives 3.6% (n = 190,000);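 further: 0% = both proteins with DMSO and 100% = one protein alone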
Pf apPOL block = Pf-apPOL inhibitors, biochemical, fluorescence | Plasmodium falciparum apicoplast DNA polymerase (apPOL) | Recombinant Pf-apPOL, molecular beacon fluorescence, 1.5 h | inhibition, % at 10 µM | actives 0.25% (n = 210,000)
* hit, by the source's call; . = no result shown. No stated cut-off is given here; in the data, active means inhibition above about 50%; inactive means the rest.

SMILES	mHTT CaM bind	Pf apPOL block
COc1cccc(CNC(=O)C2CCCN(c3nccc4sccc34)C2)c1 (stereo unspecified)	2.1	-2.6
Cc1ccc(NC(=O)N2CCc3nc(Cc4ccccc4F)[nH]c(=O)c3C2)cc1C	15.7	0.2
COc1cccc(OCCSc2nc3ccccc3s2)c1	96.0*	-7.2
Nc1ccc(C(=O)c2ccc(N)c(N)c2)cc1N	10.4	-11.2
O=C(NC1CC1)C1CCCN(C(=O)c2ccccc2F)C1 (stereo unspecified)	-7.2	0.4
COc1cc(OC)c(NC(=O)CSc2nnc(-c3ccco3)c(-c3ccco3)n2)cc1Cl	50.0	4.4
Cc1ccccc1C1C2=C(CC(C)(C)CC2=O)NC2=C1C(=O)CC(C)(C)C2	1.5	-8.5
COc1cccc(CNC(=O)c2cn3cc(Cl)ccc3n2)c1	1.0	-3.0
COCCn1cc2c3c(cccc31)CN(C(=O)Cc1cccc(OC)c1)CC2	45.8	-5.6
COc1cccc(/C=C2/C(=O)N(c3ccccc3)N=C2C)c1O	73.0*	-2.1
Cc1ccc(/C=C2\C(=O)Nc3ccc(Br)cc32)s1	34.0	-1.9
O=C(Nc1ccc(F)c(Cl)c1)c1c(O)c2cnn(Cc3ccccc3)c2[nH]c1=O	-10.8	-2.4
COc1ccc(-c2ccc(CCC(=O)O)n2-c2ccc(OC)cc2OC)cc1	49.0	-2.7
Cc1ccc(S(=O)(=O)NCCC2CCN(C(=O)c3ccccc3)CC2)cc1	45.9	3.2
O=C(O)c1cnn2cccnc12	9.0	-1.3
Cc1cc(C)cc(N2C=C(C(=O)N3CCC(C)CC3)S(=O)(=O)c3ccccc32)c1	14.8	-5.0
Fc1ccc(C2Oc3ccc(Cl)cc3C3CC(c4ccco4)=NN32)cc1F (stereo unspecified)	82.0*	-17.3
O=c1/c(=C/c2ccccc2)sc2nc(-c3cccs3)nn12	4.0	-11.6
CC(C)c1noc(C2CCCCN2Cc2ccc(N(C)C)cc2)n1 (stereo unspecified)	53.9*	3.8
Cc1cc(C)cc(C(=O)Nc2ccc3c(c2)Sc2ncccc2C(=O)N3C)c1	72.9*	1.1
CCCC1=NN(c2nc3ccccc3s2)C(=O)/C1=C/N(C)C	-2.0	-16.4
CCCCNC(=O)CCc1nc2ccccc2n(Cc2c(F)cccc2Cl)c1=O	23.0	-7.0
COCC(=O)N1CCc2c(c(C(=O)NCc3cccc(C)c3)nn2C)C1	-2.1	-3.0
COc1ccc(C2Oc3ccccc3C3CC(c4ccc(C)o4)=NN32)cc1 (stereo unspecified)	60.0*	-7.4
COc1cc(/C=C2\C(=O)NN(c3ccc(Cl)c(Cl)c3)C2=O)cc([N+](=O)[O-])c1O	49.0	-6.5
SMILES	mHTT CaM bind	Pf apPOL block
NC(=S)NN=Cc1ccccc1	.	-9.5
COc1ccc([C@@H]2C[C@H](c3ccccc3)Oc3cc(OC)c(OC)c(OC)c32)cc1	18.3	-3.8
CCOc1ccc(N2COc3ccc(OC)cc3C2)cc1	51.0*	-4.7
COc1ccc(-n2nc(C(C)(C)C)cc2NC(=O)C2CCC2)cc1	1.2	-4.8
COc1ccc(C=C2Oc3c(ccc4c3CN(Cc3ccco3)CO4)C2=O)c(OC)c1OC	66.2*	-24.3
CN(Cc1ccccc1)Cc1c(F)cccc1F	-4.9	-5.0
Cc1ccc(C(C)C)c(OCC(=O)n2nc(C)cc2C)c1	-1.6	-6.2
CNC(=O)CN1C(=O)/C(=C/c2ccc(C(F)(F)F)cc2)Sc2ccccc21	19.0	-34.9
CCN(CCCNC(=O)c1cn(C)c(=O)c2c1c1ccccc1n2C)c1cccc(C)c1	-1.0	-1.8
COc1ccc(CN(CCC(c2ccccc2OC)C2CCOC(C)(C)C2)C(C)=O)cc1 (stereo unspecified)	22.0	-3.0
CCC(=O)NC(c1ccc(OC)c(OC)c1)c1cc(Cl)c2cccnc2c1O (stereo unspecified)	100.0*	-5.6
COc1ccccc1-c1cnn2c(C)cc(C)nc12	-14.8	-1.9
COc1ccc(-c2csc(/C(C#N)=C/c3ccc(O)c(O)c3)n2)cc1OC	81.1*	10.6
c1nc2c(c(N3CCOCC3)n1)CCC2	1.8	2.3
Cc1ccc(C2=NC(=C(Cl)Cl)C(=O)N2)cc1	100.0*	-2.7
Cc1ccccc1/C=C1\C(=O)Nc2ccc(Cl)cc21	85.0*	-4.6
Cc1c(C(=O)NC(C)c2ccccc2)oc2ccc(S(=O)(=O)N3CCCCCC3)cc12 (stereo unspecified)	-6.0	-2.0
O=C(CCC1CCCC1)NCc1ccc2[nH]c3c(c2c1)CCCC3	100.2*	-15.2
Oc1ccc(-c2nc(-c3ccc(F)cc3)c(-c3ccncc3)[nH]2)cc1	.	17.2
O=C(Cc1csc(NC(=O)c2ccco2)n1)NCc1cccs1	-4.4	2.6
O=C(Nc1nc(-c2ccc(Cl)cc2)cs1)c1cncc(Br)c1	53.4*	0.0
